In PubChem BioAssay (Tox21):
Results filed as inconclusive are left out. The source made the active and inactive calls. Calls follow the shape of the dose curve; as a rule, active = well fitted curve in the direction sought with a large enough effect in the repeat runs; inconclusive = weak or mixed curves; inactive = no such curve, though single readings can be large; an effect the other way counts as inactive or inconclusive. Non-standard residues stand in square brackets, D forms with d. Residues, ends and D or L forms follow the SMILES beside them. *: point of attachment. Sta = CC(C)C[C@H](N)[C@@H](O)CC(=O)O; Isovaleryl = CC(C)CC(=O)*

Legend:
[1] = qHTS RealTime-Glo MT Cell Viability Assay in HEK293 cells - 32 hour (AID 1224868); also: top concentration of the series differs between compounds; nearly all actives have a fitted effect of over 50% in size
Method in brief: (§1)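 Nonlytic real-time viability readout: viable cells convert prosubstrate to NanoLuc substrate, giving luminescence proportional to live cell number. HEK293, 600 cells/well, compound added after 5 h, continuous culture at 37 C.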

[2] = A CellTox Green Cytotoxicity Assay to monitor cytotoxicity in HEK293 cells - 0 hour (AID 1224869); also: nearly all actives have a fitted effect of over 50% in size
Method in brief: (§2)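 Dead-cell fluorescence measured kinetically: asymmetric cyanine dye, HEK293, 600 cells/well, 5 h settle, 23 nL cpd/DMSO, 37 C, reads 0–40 h every 8 h.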

[3] = qHTS RealTime-Glo MT Cell Viability Assay in HepG2 cells - 40 hour (AID 1224870); also: nearly all actives have a fitted effect of over 50% in size
Method in brief: (§3)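 Real-time viability: cells seeded at 600 per well together with NanoLuc and cell-permeant prosubstrate, compounds added after 5 h incubation. Luminescence tracked at 0, 8, 16, 24, 32 and 40 h of exposure.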

[4] = A CellTox Green Cytotoxicity Assay to monitor cytotoxicity in HEK293 cells - 40 hour (AID 1224871); also: nearly all actives have a fitted effect of over 45% in size
Method in brief: as §2

[5] = qHTS RealTime-Glo MT Cell Viability Assay in HEK293 cells - 16 hour (AID 1224872); also: top concentration of the series differs between compounds; nearly all actives have a fitted effect of over 50% in size
Method in brief: as §1

[6] = qHTS RealTime-Glo MT Cell Viability Assay in HepG2 cells - 8 hour (AID 1224873); also: nearly all actives have a fitted effect of over 55% in size
Method in brief: as §3

[7] = qHTS RealTime-Glo MT Cell Viability Assay in HEK293 cells - 40 hour (AID 1224874); settings: RealTime-Glo luminescence, stronger effect = lower value; also: nearly all actives have a fitted effect of over 50% in size
Method in brief: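 600 HEK293 cells per well, dispensed already mixed with RealTime-Glo MT reagents. Compound dosing came 5 h later. The same wells were read for luminescence at 0, 8, 16, 24, 32 and 40 h of exposure at 37 C.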

[8] = A CellTox Green Cytotoxicity Assay to monitor cytotoxicity in HEK293 cells - 24 hour (AID 1224875); also: series mostly up to about 77 µM; nearly all actives have a fitted effect of over 45% in size
Method in brief: as §2

[9] = A CellTox Green Cytotoxicity Assay to monitor cytotoxicity in HepG2 cells - 16 hour (AID 1224876); also: nearly all actives have a fitted effect of over 45% in size
Method in brief: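 First, HepG2 cells (600/well) mixed with reagent were plated; second, after 5 h at 37 C they received compounds via pintool; third, fluorescence was measured at 0 h through 40 h at 8 h intervals.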

[10] = qHTS RealTime-Glo MT Cell Viability Assay in HepG2 cells - 32 hour (AID 1224877); also: nearly all actives have a fitted effect of over 55% in size
Method in brief: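 Luminescence read-out: viable HepG2 cells reduce a prosubstrate to a NanoLuc substrate, giving a signal proportional to live cell number. Reads taken at 0, 8, 16, 24, 32 and 40 h of compound exposure at 37 C.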
% is scaled to controls: 0 for no effect and ±100 for the full control effect.

CC(=O)SC[C@@H](C)C(=O)N1CCC[C@H]1C(=O)N[C@@H](Cc1ccccc1)C(=O)O
inactive: outcome [1] | outcome [2] | outcome [3] | Potency [4] | outcome [5] | outcome [6] | max response [7] 3.03% | Potency [8] | Potency [9] | outcome [10]

C/C(Cl)=C/CCl
inactive: outcome [1] | outcome [2] | outcome [3] | Potency [4] | outcome [5] | outcome [6] | max response [7] 16% | Potency [8] | Potency [9] | outcome [10]

O=S(=O)(O)c1cc(I)c(O)c2ncccc12
inactive: outcome [1] | outcome [2] | outcome [3] | Potency [4] | outcome [5] | outcome [6] | max response [7] 5.82% | Potency [8] | Potency [9] | outcome [10]

CCCC(C)C(O)CC (stereo not given)
inactive: outcome [1] | outcome [2] | outcome [3] | Potency [4] | outcome [5] | outcome [6] | max response [7] 14.3% | Potency [8] | Potency [9] | outcome [10]

CCCCCCC(O)CO (stereo not given)
inactive: outcome [1] | outcome [2] | outcome [3] | Potency [4] | outcome [5] | outcome [6] | max response [7] 1.68% | Potency [8] | Potency [9] | outcome [10]

c1coc(Cn2cccc2)c1
inactive: outcome [1] | outcome [2] | outcome [3] | Potency [4] | outcome [5] | outcome [6] | max response [7] 2.22% | Potency [8] | Potency [9] | outcome [10]

CCCCC(CC)COC(=O)CC#N (stereo not given)
inactive: outcome [1] | outcome [2] | outcome [3] | Potency [4] | outcome [5] | outcome [6] | max response [7] 0.0288% | Potency [8] | Potency [9] | outcome [10]

CC(C)(C)OC(=O)c1ccccc1C(=O)O
inactive: outcome [1] | outcome [2] | outcome [3] | Potency [4] | outcome [5] | outcome [6] | max response [7] 0.795% | Potency [8] | Potency [9] | outcome [10]

COc1cc2nc(N3CCN(C(=O)C4CCCO4)CC3)nc(N)c2cc1OC (stereo not given)
inactive: outcome [1] | outcome [2] | outcome [3] | Potency [4] | outcome [5] | outcome [6] | max response [7] -19.2% | Potency [8] | Potency [9] | outcome [10]

Clc1cc(Cl)c(Cl)c(Cl)c1Cl
inactive: outcome [1] | outcome [2] | outcome [3] | Potency [4] | outcome [5] | outcome [6] | max response [7] -0.18% | Potency [8] | Potency [9] | outcome [10]

CO/N=C(\C(=O)O)c1csc(NC(=O)CCl)n1
inactive: outcome [1] | outcome [2] | outcome [3] | Potency [4] | outcome [5] | outcome [6] | max response [7] 0.384% | Potency [8] | Potency [9] | outcome [10]

O=C1CCCc2c(O)cccc21
inactive: outcome [1] | outcome [2] | outcome [3] | Potency [4] | outcome [5] | outcome [6] | max response [7] 3.41% | Potency [8] | Potency [9] | outcome [10]

CC(C)CC(=O)N[C@H](C(=O)N[C@H](C(=O)N[C@@H](CC(C)C)[C@@H](O)CC(=O)N[C@@H](C)C(=O)N[C@@H](CC(C)C)[C@@H](O)CC(=O)O)C(C)C)C(C)C (Isovaleryl-VV[Sta]A[Sta]-OH)
inactive: outcome [1] | outcome [2] | outcome [3] | Potency [4] | outcome [5] | outcome [6] | max response [7] 14.7% | Potency [8] | Potency [9] | outcome [10]

COC(=O)c1cc(Cl)c(NC(C)=O)cc1OC
inactive: outcome [1] | outcome [2] | outcome [3] | Potency [4] | outcome [5] | outcome [6] | max response [7] 0.647% | Potency [8] | Potency [9] | outcome [10]

NS(=O)(=O)c1cc2c(cc1C(F)(F)F)NCNS2(=O)=O
inactive: outcome [1] | outcome [2] | outcome [3] | Potency [4] | outcome [5] | outcome [6] | max response [7] 14.4% | Potency [8] | Potency [9] | outcome [10]

C=CCOC(=O)CCCCCCCC
inactive: outcome [1] | outcome [2] | outcome [3] | Potency [4] | outcome [5] | outcome [6] | max response [7] 16% | Potency [8] | Potency [9] | outcome [10]

COc1cnc(NS(=O)(=O)c2ccc(N)cc2)nc1
inactive: outcome [1] | outcome [2] | outcome [3] | Potency [4] | outcome [5] | outcome [6] | max response [7] 3.91% | Potency [8] | Potency [9] | outcome [10]

CCN1CCN(C(=O)N[C@@H](C(=O)N[C@@H]2C(=O)N3C(C(=O)O)=C(CSc4nnnn4C)CS[C@H]23)c2ccc(O)cc2)C(=O)C1=O
inactive: outcome [1] | outcome [2] | outcome [3] | Potency [4] | outcome [5] | outcome [6] | max response [7] 15.1% | Potency [8] | Potency [9] | outcome [10]

O=c1[nH]c(=O)c2cn[nH]c2[nH]1
inactive: outcome [1] | outcome [2] | outcome [3] | Potency [4] | outcome [5] | outcome [6] | max response [7] -0.927% | Potency [8] | Potency [9] | outcome [10]

COC(=O)C(c1ccccc1Cl)N1CCc2sccc2C1 (stereo not given)
inactive: outcome [1] | outcome [2] | outcome [3] | Potency [4] | outcome [5] | outcome [6] | max response [7] -3.35% | Potency [8] | Potency [9] | outcome [10]

CCOC(=O)[C@H](CCc1ccccc1)N[C@H]1CS[C@H](c2cccs2)CN(CC(=O)O)C1=O
inactive: outcome [1] | outcome [2] | outcome [3] | Potency [4] | outcome [5] | outcome [6] | max response [7] 0.833% | Potency [8] | Potency [9] | outcome [10]
